Results: PubChem BioAssay (Tox21)
Records with an inconclusive call do not appear. Entries that show only a call come without a potency. Unmarked numbers belong to inactive results. Calls of active or inactive are those of the source. The call rests on the fitted dose curve; in most records, active means well fitted cell-killing curve with a large enough effect in the repeat runs; inconclusive means weak or mixed curves, or effect the other way; inactive means flat fitted curve, though single readings scatter.

Key:
[1] = cAMP Responsive Elements (CRE) small molecule antagonists, cell-based qHTS assay: qHTS cell viability counter screen (AID 2060913); further: nearly all actives have a fitted effect of over 40% in size; further: potency means the concentration at half of the fitted maximal effect
Method in brief: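 Viability of NKH477-stimulated (0.25 uM final) CRE-bla HEK293T cells is measured by CellTiter-Glo luminescence following 3 hrs compound exposure at 37 C.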

[2] = cAMP Responsive Elements (CRE) small molecule agonists, cell-based qHTS assay: qHTS cell viability counter screen (AID 2060914);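 further: viability read after 3 h of compound exposure; nearly all actives have a fitted effect of over 50% in size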
Method in brief: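 HEK 293T CRE-bla; DMEM + 10% dialyzed FBS, 25 mM HEPES; 18 h pre-incubation; compound 3 h, 37 °C/5% CO2; CellTiter-Glo added after reporter read; luminescence after 30 min RT.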

Row | Structure (SMILES) | Potency [1] | Potency [2]
1 | CCCCCCCCCCCCSC#N | inactive | inactive
2 | CSc1ccc(Oc2ccc(S(N)(=O)=O)cc2CN(C)C)cc1C | inactive | inactive
3 | O=c1oc(=O)c2cc3c(=O)oc(=O)c3cc12 | inactive | inactive
4 | CCN(CC)CCNC(=O)c1cc(Br)c(N)cc1OC | inactive | inactive
5 | COc1ccc(-n2nc(C(F)F)cc2-c2ccc(S(C)=O)cc2)cc1 (configuration not stated) | inactive | inactive
6 | O=C(NCC1CCCCN1)c1cc(OCC(F)(F)F)ccc1OCC(F)(F)F (configuration not stated) | inactive | inactive
7 | CNCCS(=O)(=O)O | inactive | inactive
8 | Cc1cccc(Nc2ccccc2C(=O)O)c1C | inactive | inactive
9 | Nc1nnc(-c2ccc([N+](=O)[O-])o2)o1 | inactive | inactive
10 | Clc1nc(Cl)c(Cl)c(Cl)c1Cl | inactive | inactive
11 | O=C1c2ccccc2C(=O)c2c(Cl)cccc21 | inactive | inactive
12 | CC1(C)O[C@H]2CC(=O)OC[C@]23[C@H]2CC[C@@]4(C)[C@H](c5ccoc5)OC(=O)[C@H]5O[C@]54[C@]2(C)C(=O)C[C@@H]13 | inactive | inactive
13 | Brc1ccc(Br)c(Br)c1 | inactive | inactive
14 | COCCOC[C@H](CC1(C(=O)NC2CCC(C(=O)O)CC2)CCCC1)C(=O)Oc1ccc2c(c1)CCC2 (some centres not stated) | inactive | inactive
15 | c1ccc2c(c1)ccc1cc3c(ccc4ccccc43)cc12 | inactive | inactive
16 | Cc1ccc2c(Br)cc(Br)c(O)c2n1 | inactive | inactive
17 | O=C(O)C1CCC(C(=O)O)CC1 (configuration not stated) | inactive | inactive
18 | Cc1ccc(S(=O)(=O)NC(=O)NN2CCCCCC2)cc1 | inactive | inactive
19 | C1=C\CC/C=C\CC/1 | inactive | inactive
20 | Nc1ccn([C@@H]2O[C@H](CO)[C@@H](O)C2(F)F)c(=O)n1 | inactive | inactive
21 | CC(C)=CCC/C(C)=C\CO | inactive | inactive
22 | CC(C)(C)C(=O)C(=O)O | inactive | inactive
23 | OCCOCCN1CCN(C2=Nc3ccccc3Sc3ccccc32)CC1 | inactive | inactive
24 | CS(=O)(=O)c1ccc(-c2cn3ccccc3n2)cc1 | 26.6 µM (active) | inactive
25 | O=C(O)COCCN1CCN(C(c2ccccc2)c2ccc(Cl)cc2)CC1 (configuration not stated) | inactive | inactive
26 | COCCOCCOCCOCCOC | inactive | inactive

Row | Structure (SMILES) | Potency [1] | Potency [2]
27 | COCCCOc1ccnc(CS(=O)c2nc3ccccc3[nH]2)c1C (configuration not stated) | inactive | inactive
28 | CC/C=C\CCOC(=O)CCCCC | inactive | inactive
29 | CC(C)C(=O)OCCc1ccccc1 | inactive | inactive
30 | C=CCc1cc(OC)c(O)c(C(=O)NCCO)c1 | inactive | inactive
31 | Nc1ccc2c3c(cccc13)-c1ccccc1-2 | inactive | inactive
32 | Cc1cc(=O)n(-c2ccccc2)n1C | inactive | inactive
33 | NC(=S)NC(N)=S | inactive | inactive
34 | COc1ccc(C)cc1N | inactive | inactive
35 | O=Cc1c2ccccc2c(Cl)c2ccccc12 | inactive | inactive
36 | CCc1ccc(C=O)cc1 | inactive | inactive
37 | O=C(OCc1ccccc1)c1ccccc1 | inactive | inactive
38 | C=C(C)C(=O)OCCCCCC | inactive | inactive
39 | C=C1C[C@]23C[C@@]1(O)CC[C@H]2[C@@]12C=C[C@H](O)[C@@](C)(C(=O)O1)[C@H]2[C@@H]3C(=O)O | inactive | inactive
40 | N#Cc1ccccc1O | inactive | inactive
41 | O=S1(=O)CCCO1 | inactive | inactive
42 | CCC(=O)OCCC(C)CCC=C(C)C (configuration not stated) | inactive | inactive
43 | Cc1ccc(C(=O)c2ccccc2)cc1 | inactive | inactive
44 | CCCCOC(=O)CCC(C)=O | inactive | inactive
45 | CCCCCCCCCI | inactive | inactive
46 | C1CC(COCC2CO2)CCC1COCC1CO1 (configuration not stated) | inactive | inactive
47 | COc1ccccc1OCC(O)CN1CCN(CC(=O)Nc2c(C)cccc2C)CC1 (configuration not stated) | inactive | inactive
48 | Cc1cnc(C(=O)NCCc2ccc(S(=O)(=O)NC(=O)NC3CCCCC3)cc2)cn1 | inactive | inactive
49 | Oc1ccc(N=Nc2ccccc2)cc1 | inactive | inactive
50 | CC(=O)Nc1ccc(C)cc1C | inactive | inactive
51 | CCOc1ccccc1OCCN[C@H](C)Cc1ccc(OC)c(S(N)(=O)=O)c1 | inactive | inactive
